Key:
Test in all cases: protein-binding microarray (PBM); PBM: ~300 nM protein, 6 mM HEPES pH 7.8, 80 mM KCl, 0.5 mM EDTA, 0.5 mM EGTA, 6% glycerol, 35 ng/ul poly-dIdC, 1% milk, 1 h, room temperature; Ap Aiptasia and Nv Nematostella (sea anemones) / Co Capsaspora / Aq Amphimedon (sponge) / Dm Drosophila / Hu human; RHD is the Rel homology domain; high values mean tight binding
Conditions in all cases: dsDNA, one strand shown
GST-Ap-NF-kB RHD = target: T1, GST-Ap-NF-kB RHD (Exaiptasia pallida (Aiptasia), UniProt A0A913YAJ5 2-422)
T1 sequence: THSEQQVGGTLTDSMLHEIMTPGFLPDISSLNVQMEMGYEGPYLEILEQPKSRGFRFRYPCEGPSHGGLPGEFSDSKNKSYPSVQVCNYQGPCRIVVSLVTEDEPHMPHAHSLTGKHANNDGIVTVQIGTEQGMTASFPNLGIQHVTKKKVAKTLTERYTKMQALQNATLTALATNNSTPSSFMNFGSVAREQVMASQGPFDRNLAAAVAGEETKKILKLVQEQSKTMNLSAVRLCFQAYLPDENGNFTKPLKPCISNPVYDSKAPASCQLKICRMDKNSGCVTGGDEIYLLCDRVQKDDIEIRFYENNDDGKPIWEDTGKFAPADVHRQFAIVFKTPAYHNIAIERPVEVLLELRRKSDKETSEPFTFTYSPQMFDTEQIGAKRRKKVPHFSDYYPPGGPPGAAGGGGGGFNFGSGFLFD

[1] = target: T2, GST-Nv-NF-kB (Cys allele) (Nematostella vectensis, UniProt E5G601 2-411)
T2 sequence: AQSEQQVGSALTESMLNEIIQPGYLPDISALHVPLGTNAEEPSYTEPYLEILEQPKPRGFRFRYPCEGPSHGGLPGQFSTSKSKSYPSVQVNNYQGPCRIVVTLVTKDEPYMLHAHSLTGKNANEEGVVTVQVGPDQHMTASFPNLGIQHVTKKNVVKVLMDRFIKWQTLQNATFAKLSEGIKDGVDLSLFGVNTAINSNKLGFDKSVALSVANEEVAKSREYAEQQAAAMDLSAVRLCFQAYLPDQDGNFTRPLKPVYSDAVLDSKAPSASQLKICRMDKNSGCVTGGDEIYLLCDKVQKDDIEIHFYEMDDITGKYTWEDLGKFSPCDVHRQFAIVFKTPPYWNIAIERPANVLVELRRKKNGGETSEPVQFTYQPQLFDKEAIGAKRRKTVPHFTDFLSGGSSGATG

GST-Co-NF-kB = target: T3, GST-Co-NF-kB (Capsaspora owczarzaki, UniProt F1ARL5 200-546)
T3 sequence: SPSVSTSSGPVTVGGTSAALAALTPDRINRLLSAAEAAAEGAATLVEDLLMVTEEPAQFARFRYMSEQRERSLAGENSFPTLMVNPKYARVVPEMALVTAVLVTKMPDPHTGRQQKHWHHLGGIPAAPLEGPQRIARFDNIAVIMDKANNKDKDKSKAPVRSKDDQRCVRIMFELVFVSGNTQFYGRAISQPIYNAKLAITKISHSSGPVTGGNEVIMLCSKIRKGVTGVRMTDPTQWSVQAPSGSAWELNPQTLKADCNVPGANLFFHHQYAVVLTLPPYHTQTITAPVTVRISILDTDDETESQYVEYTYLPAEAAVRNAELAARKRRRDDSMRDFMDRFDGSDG

GST-Dm-Relish = target: T4, GST-Dm-Relish (Drosophila melanogaster, UniProt Q94527 99-473)
T4 sequence: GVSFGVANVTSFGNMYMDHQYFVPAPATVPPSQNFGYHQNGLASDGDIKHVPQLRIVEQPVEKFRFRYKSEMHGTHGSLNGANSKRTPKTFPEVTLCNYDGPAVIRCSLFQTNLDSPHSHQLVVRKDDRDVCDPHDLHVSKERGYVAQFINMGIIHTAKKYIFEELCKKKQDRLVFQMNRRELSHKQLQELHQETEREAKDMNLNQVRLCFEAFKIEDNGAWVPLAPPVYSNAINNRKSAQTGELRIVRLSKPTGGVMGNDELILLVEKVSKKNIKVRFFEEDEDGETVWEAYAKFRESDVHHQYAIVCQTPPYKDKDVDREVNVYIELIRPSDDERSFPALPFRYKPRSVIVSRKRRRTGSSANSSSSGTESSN

GST-Aq-NF-kB = target: T5, GST-Aq-NF-kB (Amphimedon queenslandica, UniProt A9Y5G7 2-389)
T5 sequence: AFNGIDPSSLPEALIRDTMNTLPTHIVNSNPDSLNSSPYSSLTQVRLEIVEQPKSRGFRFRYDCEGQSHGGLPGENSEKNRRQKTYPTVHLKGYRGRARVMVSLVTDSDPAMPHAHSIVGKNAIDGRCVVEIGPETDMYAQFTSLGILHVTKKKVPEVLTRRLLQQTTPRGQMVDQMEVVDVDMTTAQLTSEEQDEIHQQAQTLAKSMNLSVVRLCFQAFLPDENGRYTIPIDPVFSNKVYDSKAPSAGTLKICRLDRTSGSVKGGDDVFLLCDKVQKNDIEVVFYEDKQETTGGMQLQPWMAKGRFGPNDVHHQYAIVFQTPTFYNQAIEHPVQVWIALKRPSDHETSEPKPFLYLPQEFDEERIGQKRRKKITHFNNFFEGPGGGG

Sequence | binding signal (GST-Ap-NF-kB RHD) | binding signal [1] | binding signal (GST-Co-NF-kB) | binding signal (GST-Dm-Relish) | binding signal (GST-Aq-NF-kB)
CCGATTAACATCATGGGTGGGAATGATGTTAATCGGGTCTTGATTCGCTTGACGCTGCTG | 1.4 z-score | 1.79 z-score | 2.62 z-score | 1.66 z-score | 2.5 z-score
CCGATTAACATCAAATTTTCCCATGATGTTAATCGGGTCTTGATTCGCTTGACGCTGCTG | 3.65 z-score | 5.18 z-score | 5.19 z-score | 1.94 z-score | 4.45 z-score
CCGATTAACATCACTACTTTCCCTGATGTTAATCGGGTCTTGATTCGCTTGACGCTGCTG | 3.07 z-score | 3.89 z-score | 3.41 z-score | 1.63 z-score | 3.68 z-score
CCGATTAACATCACGGAGTCCCCTGATGTTAATCGGGTCTTGATTCGCTTGACGCTGCTG | 6.33 z-score | 4.74 z-score | 2.46 z-score | 7.32 z-score | 4.65 z-score
CCGATTAACATCAACACCCCCCCTGATGTTAATCGGGTCTTGATTCGCTTGACGCTGCTG | 5.32 z-score | 4.06 z-score | 5.33 z-score | 5.81 z-score | 4.43 z-score
CCGATTAACATCAATGGGAAAATTGATGTTAATCGGGTCTTGATTCGCTTGACGCTGCTG | 1.56 z-score | 4.28 z-score | 3.46 z-score | 1.25 z-score | 3.05 z-score
CCGATTAACATCACTAATTTCCCTGATGTTAATCGGGTCTTGATTCGCTTGACGCTGCTG | 3.79 z-score | 4.55 z-score | 4.57 z-score | 2.5 z-score | 4.09 z-score
CCGATTAACATCAAGGGATTTCCTGATGTTAATCGGGTCTTGATTCGCTTGACGCTGCTG | 5.46 z-score | 5.12 z-score | 1.32 z-score | 7.74 z-score | 6.44 z-score
CCGATTAACATCAATTTCCCGCCTGATGTTAATCGGGTCTTGATTCGCTTGACGCTGCTG | 2.79 z-score | 3.63 z-score | 3.64 z-score | 1.31 z-score | 2.64 z-score
CCGATTAACATCAGGGGAGAATATGATGTTAATCGGGTCTTGATTCGCTTGACGCTGCTG | 4.99 z-score | 5.42 z-score | 7.41 z-score | 1.73 z-score | 3.83 z-score
CCGATTAACATCAGGGGGGGTCATGATGTTAATCGGGTCTTGATTCGCTTGACGCTGCTG | 3.99 z-score | 2.96 z-score | 3.31 z-score | 3.85 z-score | 3.54 z-score
CCGATTAACATCACGGGAACCCCTGATGTTAATCGGGTCTTGATTCGCTTGACGCTGCTG | 5.04 z-score | 2.85 z-score | 1.9 z-score | 9.89 z-score | 5.86 z-score
CCGATTAACATCACAAAAATCCCTGATGTTAATCGGGTCTTGATTCGCTTGACGCTGCTG | 5.86 z-score | 6.11 z-score | 2.59 z-score | 8.17 z-score | 6.23 z-score
CCGATTAACATCAACGCCCCCCCTGATGTTAATCGGGTCTTGATTCGCTTGACGCTGCTG | 5.09 z-score | 4.29 z-score | 4.15 z-score | 4.35 z-score | 4.73 z-score
CCGATTAACATCAATTCCCAAGGTGATGTTAATCGGGTCTTGATTCGCTTGACGCTGCTG | 1.3 z-score | 1.9 z-score | 2.02 z-score | 1.17 z-score | 1.55 z-score
CCGATTAACATCAGGGTATTTACTGATGTTAATCGGGTCTTGATTCGCTTGACGCTGCTG | 3.45 z-score | 5.05 z-score | 1.4 z-score | 7.1 z-score | 6.01 z-score
CCGATTAACATCAGGGGTTCACCTGATGTTAATCGGGTCTTGATTCGCTTGACGCTGCTG | 3.84 z-score | 2.71 z-score | 1.45 z-score | 8.89 z-score | 4.82 z-score
CCGATTAACATCAGGGGGGGTGATGATGTTAATCGGGTCTTGATTCGCTTGACGCTGCTG | 3.51 z-score | 4.08 z-score | 4.48 z-score | 4.26 z-score | 4.36 z-score
CCGATTAACATCAACCCTCCCCCTGATGTTAATCGGGTCTTGATTCGCTTGACGCTGCTG | 3.89 z-score | 3.26 z-score | 4.5 z-score | 2.76 z-score | 3.64 z-score
CCGATTAACATCAGGACACCCCCTGATGTTAATCGGGTCTTGATTCGCTTGACGCTGCTG | 6.35 z-score | 5.22 z-score | 2.5 z-score | 6.86 z-score | 7.67 z-score
CCGATTAACATCAGGGGGCAAGATGATGTTAATCGGGTCTTGATTCGCTTGACGCTGCTG | 2.07 z-score | 2.14 z-score | 2.69 z-score | 1.01 z-score | 2.76 z-score
CCGATTAACATCAGGGAATTAACTGATGTTAATCGGGTCTTGATTCGCTTGACGCTGCTG | 2.83 z-score | 4.33 z-score | 2.63 z-score | 4.07 z-score | 5.19 z-score
CCGATTAACATCACACATTTCCCTGATGTTAATCGGGTCTTGATTCGCTTGACGCTGCTG | 2.78 z-score | 4.57 z-score | 4.08 z-score | 1.1 z-score | 3.88 z-score
CCGATTAACATCAACCCCCGGCTTGATGTTAATCGGGTCTTGATTCGCTTGACGCTGCTG | 4.17 z-score | 2.37 z-score | 2.79 z-score | 4.35 z-score | 2.51 z-score
CCGATTAACATCAACCCCGTTTCTGATGTTAATCGGGTCTTGATTCGCTTGACGCTGCTG | 1.51 z-score | 1.29 z-score | 1.63 z-score | 1.65 z-score | 2.24 z-score
CCGATTAACATCAGGGCAGCCCCTGATGTTAATCGGGTCTTGATTCGCTTGACGCTGCTG | 4.41 z-score | 4.88 z-score | 1.25 z-score | 4.16 z-score | 7.43 z-score
CCGATTAACATCAATGGGAATTCTGATGTTAATCGGGTCTTGATTCGCTTGACGCTGCTG | 2.8 z-score | 4.72 z-score | 2.98 z-score | 4.26 z-score | 3.51 z-score

Source: paper PMC5700166
